Assay results published in PubChem BioAssay.
For some of these results: Results with a measured potency or affinity are listed apart. Activity calls are given as the source filed them.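 The calls were made as follows, unless noted: active = thallium flux through the channel raised or lowered by more than 3 SD from vehicle-only wells, actives on both sides; inactive = the rest.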

Columns and labels:
[1] = liver-stage malaria parasite growth inhibition, primary screen, cell-based, HepG2, luciferase luminescence, HepG2 viability (AID 624349; in the data active = parasite load remaining mostly below about 12%, no sharp cut-off; inactive = mostly above about 10%;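 also: 100% = mean of DMSO negative control wells on the same plate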); conditions: P. berghei liver stage in HepG2, luciferase luminescence, concentration not given here; parasite load remaining: stronger effect = lower value; viability: measured here: HepG2 viability without parasites
[2] = system: Neuropilin-2 / VEGF-C interaction (human); assay: inhibitors of NRP2–VEGF-C binding, biochemical, microplate binding format, z-score (AID 743281; call rule not given here); conditions: microplate NRP2/VEGF-C binding assay; stronger effect = lower value
[3] = modulation of C. elegans fzo-1 (AID 1259413; call rule not given here;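 also: fzo-1 mutant C. elegans worms in liquid wells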); conditions: C. elegans fzo-1 modulator screen, mean read-out; stronger effect = higher value
[4] = differential killing of epithelial or mesenchymal cells, primary screen, imaging, PC-3E GFP, TEM4-18 mCherry, co-culture (AID 1345086;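 active = compounds killing one labelled cell type while sparing the other, by normalised counts and ratio limits, not self-fluorescent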;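 also: cells exposed to compound for 72 h before imaging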;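 as to red/green cell ratio (normalised): normalised mesenchymal count divided by normalised epithelial count so high means epithelial killing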); conditions: imaging cell counts, at 1 µM
[5] = sensitizers of A549 cells to miR-34 induction, primary screen, imaging, A549 dox-inducible miR-34, nuclei and caspase counts (AID 1347080;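 active = compounds whose cell count with miR-34 switched on is under 0.7 times the count with it off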); conditions: A549 miR-34 inducible, Hoechst nuclei count, 48 h
[6] = system: F380Y; assay: modulators of BK channel variants, profiling panel, selectivity assay, cell-based, U2OS BacMam, thallium flux, beta subunits (AID 1259406); conditions: at 30 µM;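 also: initial slope of Thallos dye fluorescence rise after thallium is added; log ratio against the mean of 0.3% DMSO vehicle wells on the same plate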
[7] = system: F380Y/beta1; assay: as above; conditions: at 30 µM
[8] = system: F380Y/beta2Delta; assay: as above; conditions: at 30 µM
[9] = system: F380Y/beta4; assay: as above; conditions: at 30 µM
[10] = biological target: Calcium-activated potassium channel subunit alpha-1 (Homo sapiens) + Leucine-rich repeat-containing protein 26 (Homo sapiens) (UniProt Q12791+Q2I0M4); assay: as above; conditions: F380Y/Slo1WT/gamma1, at 30 µM
[11] = system: R275C; assay: as above; conditions: at 30 µM
[12] = system: R275C/beta1; assay: as above; conditions: at 30 µM
[13] = system: R275C/beta2Delta; assay: as above; conditions: at 30 µM
[14] = system: R275C/beta4; assay: as above; conditions: at 30 µM
[15] = system: R275C/Slo1WT/beta2; assay: as above; conditions: at 30 µM
[16] = biological target: Calcium-dependent protein kinase 1 (Plasmodium falciparum (isolate 3D7)) (UniProt P62344); assay: PfCDPK1 kinase inhibitors, biochemical, TCAMS library (AID 1159585; cut-off not given, nearly all actives have IC50 up to about 0.98 µM;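 also: inhibitors leave more ATP so luminescence rises with inhibition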); conditions: recombinant PfCDPK1, Kinase-Glo ATP depletion luminescence
[17] = Cy5 fluorescence interference with SSB-bound oligo, artefact control for HCV NS3 helicase inhibitor project, biochemical, NIH Clinical Collection, E. coli SSB (AID 743268; call rule not given here)
[18] = system: Hepatitis C virus NS3 helicase; assay: HCV NS3 helicase inhibitors, primary screen, biochemical, fluorescence polarization, NIH Clinical Collection (AID 743270; call rule not given here); conditions: NS3 helicase binding to Cy5-dT15 DNA, stronger effect = higher value, concentration not given here
[19] = biological target: Single-stranded DNA-binding protein (Escherichia coli (strain K12)) (UniProt P0AGE0); assay: E. coli SSB displacement from DNA, counter-screen for HCV NS3 helicase inhibitor project, biochemical, fluorescence polarization, NIH Clinical Collection (AID 743271; in the data active = inhibition above about 28%); conditions: stronger effect = higher value, concentration not given here
[20] = fluorescence interference in NS3h assay format, artefact control for HCV NS3 helicase inhibitor project, biochemical, NIH Clinical Collection (AID 743272; call rule not given here;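 also: HCV NS3 helicase with a Cy5 labelled single stranded DNA probe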); conditions: fluorescence interference counterscreen, stronger effect = lower value
[21] = measured here: relative caspase fold change +Dox/-Dox
[22] = measured here: total cells with miR-34 induction, stronger effect = lower value
[23] = measured here: total cells without miR-34 induction

Chain of Calcium-activated potassium channel subunit alpha-1 (Homo sapiens) + Leucine-rich repeat-containing protein 26 (Homo sapiens) (Q2I0M4 whole entry, looked up, one chain of several): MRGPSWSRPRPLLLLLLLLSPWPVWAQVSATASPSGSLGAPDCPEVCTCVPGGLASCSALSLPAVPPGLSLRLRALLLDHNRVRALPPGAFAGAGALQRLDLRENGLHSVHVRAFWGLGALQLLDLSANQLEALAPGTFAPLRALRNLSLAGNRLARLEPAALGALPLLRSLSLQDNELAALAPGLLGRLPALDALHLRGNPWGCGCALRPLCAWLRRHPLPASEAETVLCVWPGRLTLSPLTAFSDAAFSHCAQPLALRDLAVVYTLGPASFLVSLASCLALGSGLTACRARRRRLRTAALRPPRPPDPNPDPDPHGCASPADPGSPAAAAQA
Chain of Calcium-dependent protein kinase 1 (Plasmodium falciparum (isolate 3D7)) (P62344 whole entry, looked up): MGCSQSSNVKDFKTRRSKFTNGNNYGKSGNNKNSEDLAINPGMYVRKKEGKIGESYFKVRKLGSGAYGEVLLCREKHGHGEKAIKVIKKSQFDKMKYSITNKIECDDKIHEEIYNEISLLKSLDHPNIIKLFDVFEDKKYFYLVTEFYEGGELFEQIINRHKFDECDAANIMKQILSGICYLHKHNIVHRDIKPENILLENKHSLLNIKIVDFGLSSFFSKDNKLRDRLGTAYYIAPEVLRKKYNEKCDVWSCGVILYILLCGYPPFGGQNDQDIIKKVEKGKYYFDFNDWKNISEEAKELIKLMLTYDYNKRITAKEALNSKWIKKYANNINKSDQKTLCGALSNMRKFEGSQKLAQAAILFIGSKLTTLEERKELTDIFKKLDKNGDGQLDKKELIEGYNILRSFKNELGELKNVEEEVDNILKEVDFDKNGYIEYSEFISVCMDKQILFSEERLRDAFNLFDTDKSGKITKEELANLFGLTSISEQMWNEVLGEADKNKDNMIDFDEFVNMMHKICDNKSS

Structure (SMILES): CCOC(=O)c1cncn1[C@H](C)c1ccccc1
- parasite load remaining [1]: 110% (inactive)
- viability [1]: 75.6%
- z-score [2]: 0.0538 (inactive)
- mean signal [3]: 274 (inactive)
- red/green cell ratio (normalised) ([4]; actives lie on both sides): 0.98 (inactive)
- normalised cell number ([4]; measured here: epithelial PC-3E GFP cell survival): 0.95
- normalised cell number ([4]; measured here: mesenchymal TEM4-18 mCherry cell survival): 0.93
- fold change ([5]; stronger effect = lower value): 0.964 (inactive)
- fold change [5, 21]: 0.785
- cell count [5, 22]: 9210
- cell count [5, 23]: 9560
- log fold change Tl+ flux [6]: -0.0483 (inactive)
- log fold change Tl+ flux [7]: -0.0564 (inactive)
- log fold change Tl+ flux [8]: -0.0261 (inactive)
- log fold change Tl+ flux [9]: -0.0155 (inactive)
- log fold change Tl+ flux [10]: 0.0279 (inactive)
- log fold change Tl+ flux [11]: 0.000434 (inactive)
- log fold change Tl+ flux [12]: 0.000109 (inactive)
- log fold change Tl+ flux [13]: 0.0419 (inactive)
- log fold change Tl+ flux [14]: 0.0313 (inactive)
- log fold change Tl+ flux [15]: 0.023 (inactive)

Structure (SMILES): CC(=O)Nc1ccc(CN2CCC(N(C)c3ccc(NC(=O)c4cccc(C)c4)cc3)CC2)cc1
- outcome [16]: inactive

Structure (SMILES): CC[C@H]1CN2CC[C@H]1C[C@H]2[C@H](O)c1cc(-c2ccc(SC)cc2)nc2ccc(OC)cc12
- outcome [16]: inactive

Structure (SMILES): CC(C)[C@]12O[C@H]1[C@@H]1O[C@]13[C@]1(O[C@H]1C[C@H]1C4=C(CC[C@@]13C)C(=O)OC4)[C@@H]2O
- parasite load remaining [1]: 122% (inactive)
- viability [1]: 67.7%
- fluorescence ratio [17]: 1.04 (inactive)
- inhibition [18]: -2.77% (inactive)
- inhibition [19]: -6.26% (inactive)
- fluorescence ratio [20]: 1.03 (inactive)
- z-score [2]: 0.859 (inactive)
- mean signal [3]: 159 (inactive)
- fold change ([5]; stronger effect = lower value): 1.04 (inactive)
- fold change [5, 21]: 1.51
- cell count [5, 22]: 1360
- cell count [5, 23]: 1300
- log fold change Tl+ flux [6]: -0.0264 (inactive)
- log fold change Tl+ flux [7]: -0.0154 (inactive)
- log fold change Tl+ flux [8]: -0.0407 (inactive)
- log fold change Tl+ flux [9]: 0.00828 (inactive)
- log fold change Tl+ flux [10]: 0.0324 (inactive)
- log fold change Tl+ flux [11]: -0.0177 (inactive)
- log fold change Tl+ flux [12]: 0.0288 (inactive)
- log fold change Tl+ flux [13]: 0.0395 (inactive)
- log fold change Tl+ flux [14]: 0.0135 (inactive)
- log fold change Tl+ flux [15]: 0.00131 (inactive)

Structure (SMILES): Oc1cc2c(cc1O)[C@H]1c3ccccc3CN[C@@H]1CC2
- parasite load remaining [1]: 31.6% (inactive)
- viability [1]: 68.7%
- fluorescence ratio [17]: 0.94 (inactive)
- inhibition [18]: -5.46% (inactive)
- inhibition [19]: -4.33% (inactive)
- fluorescence ratio [20]: 0.91 (inactive)
- z-score [2]: -4.26 (active)
- mean signal [3]: 249 (inactive)
- fold change ([5]; stronger effect = lower value, cell number ratio, induced over uninduced): 0.969 (inactive)
- fold change [5, 21]: 0.736
- cell count [5, 22]: 8740
- cell count [5, 23]: 9020
- log fold change Tl+ flux [6]: -0.103 (inactive)
- log fold change Tl+ flux [7]: 0.0598 (inactive)
- log fold change Tl+ flux [8]: -0.0567 (inactive)
- log fold change Tl+ flux [9]: -0.0725 (inactive)
- log fold change Tl+ flux [10]: 0.0857 (inactive)
- log fold change Tl+ flux [11]: -0.0506 (inactive)
- log fold change Tl+ flux [12]: 0.0796 (active)
- log fold change Tl+ flux [13]: 0.137 (active)
- log fold change Tl+ flux [14]: 0.0776 (inactive)
- log fold change Tl+ flux [15]: 0.0271 (inactive)

Structure (SMILES): Cc1ncc2n1-c1ccc(Cl)cc1C(c1ccccc1F)=NC2
- parasite load remaining [1]: 105% (inactive)
- viability [1]: 73.5%
- fluorescence ratio [17]: 1.04 (inactive)
- inhibition [18]: -1.98% (inactive)
- inhibition [19]: -3.18% (inactive)
- fluorescence ratio [20]: 1.02 (inactive)
- z-score [2]: -0.669 (inactive)
- mean signal [3]: 220 (inactive)
- fold change ([5]; stronger effect = lower value): 1.08 (inactive)
- fold change [5, 21]: 1.63
- cell count [5, 22]: 6900
- cell count [5, 23]: 6400
- log fold change Tl+ flux [6]: -0.403 (active)
- log fold change Tl+ flux [7]: -0.386 (active)
- log fold change Tl+ flux [8]: -0.205 (active)
- log fold change Tl+ flux [9]: -0.197 (active)
- log fold change Tl+ flux [10]: -0.019 (inactive)
- log fold change Tl+ flux [11]: -0.0381 (inactive)
- log fold change Tl+ flux [12]: -0.128 (active)
- log fold change Tl+ flux [13]: -0.00496 (inactive)
- log fold change Tl+ flux [14]: 0.138 (active)
- log fold change Tl+ flux [15]: 0.000117 (inactive)

Structure (SMILES): C[C@]12CC(=CO)C(=O)C[C@@H]1CC[C@@H]1[C@@H]2CC[C@@]2(C)[C@H]1CC[C@]2(C)O
- parasite load remaining [1]: 62.4% (inactive)
- viability [1]: 66.1%
- fluorescence ratio [17]: 1.04 (inactive)
- inhibition [18]: 5.15% (inactive)
- inhibition [19]: 3.75% (inactive)
- fluorescence ratio [20]: 1.01 (inactive)
- log fold change Tl+ flux [6]: 0.111 (active)
- log fold change Tl+ flux [7]: 0.204 (active)
- log fold change Tl+ flux [8]: 0.171 (active)
- log fold change Tl+ flux [9]: 0.113 (active)
- log fold change Tl+ flux [10]: 0.208 (active)
- log fold change Tl+ flux [11]: 0.0626 (inactive)
- log fold change Tl+ flux [12]: 0.301 (active)
- log fold change Tl+ flux [13]: 0.261 (active)
- log fold change Tl+ flux [14]: 0.148 (active)
- log fold change Tl+ flux [15]: 0.0227 (inactive)

Structure (SMILES): O=C1Nc2ccc(Cl)cc2C(c2ccccc2Cl)=NC1O (centres undefined)
- parasite load remaining [1]: 64.7% (inactive)
- viability [1]: 68.3%
- fluorescence ratio [17]: 0.98 (inactive)
- inhibition [18]: -3.71% (inactive)
- inhibition [19]: -0.39% (inactive)
- fluorescence ratio [20]: 0.96 (inactive)
- z-score [2]: -0.398 (inactive)
- mean signal [3]: 233 (inactive)
- fold change ([5]; stronger effect = lower value): 0.901 (inactive)
- fold change [5, 21]: 1.36
- cell count [5, 22]: 9700
- cell count [5, 23]: 10800

Structure (SMILES): CN=C1CN(O)C(c2ccccc2)=c2cc(Cl)ccc2=N1
- parasite load remaining [1]: 61% (inactive)
- viability [1]: 68.2%
- fluorescence ratio [17]: 0.93 (inactive)
- inhibition [18]: -3.71% (inactive)
- inhibition [19]: 1.97% (inactive)
- fluorescence ratio [20]: 0.94 (inactive)
- z-score [2]: 0.413 (inactive)
- mean signal [3]: 209 (inactive)
- fold change ([5]; stronger effect = lower value): 0.896 (inactive)
- fold change [5, 21]: 1.36
- cell count [5, 22]: 9820
- cell count [5, 23]: 11000
- log fold change Tl+ flux [6]: 0.0582 (inactive)
- log fold change Tl+ flux [7]: 0.0256 (inactive)
- log fold change Tl+ flux [8]: 0.0735 (inactive)
- log fold change Tl+ flux [9]: 0.0618 (inactive)
- log fold change Tl+ flux [10]: 0.00615 (inactive)
- log fold change Tl+ flux [11]: -0.0835 (inactive)
- log fold change Tl+ flux [12]: 0.11 (active)
- log fold change Tl+ flux [13]: 0.0426 (inactive)
- log fold change Tl+ flux [14]: 0.0262 (inactive)
- log fold change Tl+ flux [15]: -0.0229 (inactive)
